Test results from PubChem BioAssay (Tox21).
Values joined by “and” are separate entries in the source; they are usually repeats but may differ in a detail not shown here. Identical values can stand only once. Results filed as inconclusive are left out. Active and inactive are the calls of the source. Unless noted, the call rests on the fitted dose curve; in most records, active means well fitted curve in the direction sought with a large enough effect in the repeat runs; inconclusive means weak or mixed curves; inactive means no such curve, though single readings can be large; an effect the other way counts as inactive or inconclusive.

Tests used:
[1] = qHTS assay for small molecule agonists of the p53 signaling pathway (AID 651631; calls by dose curve; further: nearly all actives have a fitted effect of over 15% in size)
Procedure, shortened: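 Agonist mode screen using a stably integrated beta-lactamase gene under p53 response elements in HCT-116 cells. Compound exposure lasts 16 h at 37 °C; fluorescence intensity is measured following 2 h FRET substrate loading.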

[2] = qHTS assay for small molecules that induce genotoxicity in human embryonic kidney cells expressing luciferase-tagged ATAD5 (AID 651632); further: nearly all actives have a fitted effect of over 15% in size
Procedure, shortened: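 Test compounds were delivered by pin tool onto HEK293T reporter cells (2,000/well) expressing ATAD5 fused to luciferase. After 16 hr at 37C, 5% CO2, Amplite was added for 30 min at room temperature and luminescence was measured.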

[3] = qHTS assay for small molecule agonists of the p53 signaling pathway - cell viability (AID 651633; calls by dose curve;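 further: p53RE-bla HCT reporter cells with a stable beta-lactamase p53 reporter; series mostly up to about 83 µM; nearly all actives have a fitted effect of over 30% in size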)
Procedure, shortened: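 p53RE-bla cells were treated with compound for 16 hours at 37 C. Cytotoxicity was then measured as CellTiter-Glo luminescence after 30 min at room temperature.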

[4] = qHTS assay for small molecules that induce genotoxicity in human embryonic kidney cells expressing luciferase-tagged ATAD5 - cell viability (AID 651634; calls by dose curve; further: nearly all actives have a fitted effect of over 25% in size)
Procedure, shortened: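 Quantitative high-throughput format. HEK293T cells expressing ATAD5 fused to luciferase were plated at 2,000 cells/well and treated 15.5 hr with compound versus DMSO. Viability was determined by fluorescent live-cell protease substrate, 30 min at 37C.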

[5] = qHTS assay for small molecule disruptors of the mitochondrial membrane potential - cell viability (AID 720634; calls by dose curve;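 further: human HepG2 liver cancer cells; series mostly up to about 83 µM; nearly all actives have a fitted effect of over 20% in size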)
Procedure, shortened: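 Same-well counter-screen: following the MMP dye addition, CellTiter-Glo was added to 1 hr compound-treated HepG2 cells and luminescence read after 30 min at room temperature.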

[6] = qHTS assay for small molecule disruptors of the mitochondrial membrane potential (AID 720635); further: potency means the concentration at half of the fitted maximal effect
Procedure, shortened: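 HepG2 cells exposed to compound 1 hr at 37C, then Mito-MPS dye 30 min. Ratio read of aggregate (540/590 nm) versus monomer (490/535 nm) fluorescence.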

[7] = qHTS assay to test for compound auto fluorescence at 590 nm (red) in HepG2 cells (AID 720674)
Procedure, shortened: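 HepG2 cells, 2,000 per well in MEM with 10% FBS, attached overnight at 37 C, then got 23 nL compound or DMSO. After 1 hr at 37 C, 5% CO2, red fluorescence was read at 540/590 nm against Rose Bengal sodium as reference.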

[8] = qHTS assay to test for compound auto fluorescence at 535 nm (green) in HepG2 cells (AID 720675)
[9] = qHTS assay to test for compound auto fluorescence at 460 nm (blue) in HEK293 cells (AID 720678)
Procedure, shortened: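 After cell attachment (4-5 hr, 37C), compounds were pinned onto HEK293 monolayers in 10% dialyzed FBS medium. The blue channel (405/460 nm) was read following overnight culture. Equivalency was calculated against triamterene.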

[10] = qHTS assay to test for compound auto fluorescence at 590 nm (red) in HEK293 cells (AID 720679)
Procedure, shortened: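 Plates of HEK293 cells (10% dialyzed FBS) are treated with 23 nL compound or DMSO vehicle after a 4-5 hr attachment period, incubated overnight at 37C, and read for red fluorescence at 540/590nm.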

[11] = qHTS assay to test for compound auto fluorescence at 535 nm (green) in HEK293 cells (AID 720680)
[12] = qHTS assay to test for compound auto fluorescence at 460 nm (blue) in HEK293 cell free culture (AID 720681)
Procedure, shortened: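 Compounds were added to cell-free DMEM with 10% FBS and fluorescence read directly. The blue channel used 405 nm excitation and 460 nm emission, with triamterene as the reference fluorophore.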

[13] = qHTS assay to test for compound auto fluorescence at 535 nm (green) in HEK293 cell free culture (AID 720682)
Procedure, shortened: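 No cells present: wells hold DMEM supplemented with 10% FBS, into which compound or vehicle is pinned. Green emission is then recorded (485 nm excitation, 535 nm emission) and scaled to fluorescein.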

[14] = qHTS assay to test for compound auto fluorescence at 590 nm (red) in HEK293 cell free culture (AID 720683)
Procedure, shortened: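 Cell-free wells of DMEM with 10% FBS received compound, and intrinsic fluorescence was read at excitation/emission 540/590 nm. Values expressed as equivalence to Rose Bengal sodium.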

[15] = qHTS assay to test for compound auto fluorescence at 590 nm (red) in HepG2 cell free culture (AID 720684)
Procedure, shortened: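 Rose Bengal sodium served as the reference for red signal. Test compounds were dispensed into serum-containing MEM (10% FBS) without cells, and plates were read at 540/590 nm.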

[16] = qHTS assay to test for compound auto fluorescence at 460 nm (blue) in HepG2 cell free culture (AID 720685)
Procedure, shortened: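 Cell-free plates of MEM plus 10% FBS received 23 nL compound or DMSO vehicle; blue-channel (405/460 nm) intensity scored against triamterene as reference fluorophore.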

[17] = qHTS assay to test for compound auto fluorescence at 535 nm (green) in HepG2 cell free culture (AID 720686)
[18] = qHTS assay to test for compound auto fluorescence at 460 nm (blue) in HepG2 cells (AID 720687)
Procedure, shortened: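 HepG2 cells in MEM with 10% FBS, attached overnight at 37 C, were exposed to compound or DMSO for 1 hr at 37 C, 5% CO2. Blue fluorescence was read at 405/460 nm, with triamterene as reference fluorophore.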

[19] = biological target: Glucocorticoid receptor (Homo sapiens) (UniProt P04150); assay: qHTS assay to identify small molecule agonists of the glucocorticoid receptor (GR) signaling pathway (AID 720691; active means well fitted activation curve with a large enough effect in the signal ratio in the repeat runs, not every such curve was filed as active; the % refers to the signal ratio)
Procedure, shortened: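 A HeLa cervical cancer line expressing GR and a glucocorticoid response element-driven beta-lactamase gene is treated with compounds for 18 h; LiveBLAzer B/G FRET substrate is then applied and fluorescence read.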

[20] = biological target: Glucocorticoid receptor (Homo sapiens) (UniProt P04150); assay: qHTS assay to identify small molecule antagonists of the glucocorticoid receptor (GR) signaling pathway (AID 720692; active means well fitted inhibition curve with a large enough effect in the signal ratio in the repeat runs, not every such curve was filed as active; the % refers to the signal ratio; further: potency means the concentration at half of the fitted maximal effect)
Procedure, shortened: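 GRE-bla HeLa line, dex-stimulated (5 nM final). Compound exposure 18 h, 37 C. Beta-lactamase FRET read after 2 h RT substrate.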
On the % scale 0 is the no-effect control and ±100 the full control effect.

Sequence of Glucocorticoid receptor (Homo sapiens) (P04150 whole entry, looked up): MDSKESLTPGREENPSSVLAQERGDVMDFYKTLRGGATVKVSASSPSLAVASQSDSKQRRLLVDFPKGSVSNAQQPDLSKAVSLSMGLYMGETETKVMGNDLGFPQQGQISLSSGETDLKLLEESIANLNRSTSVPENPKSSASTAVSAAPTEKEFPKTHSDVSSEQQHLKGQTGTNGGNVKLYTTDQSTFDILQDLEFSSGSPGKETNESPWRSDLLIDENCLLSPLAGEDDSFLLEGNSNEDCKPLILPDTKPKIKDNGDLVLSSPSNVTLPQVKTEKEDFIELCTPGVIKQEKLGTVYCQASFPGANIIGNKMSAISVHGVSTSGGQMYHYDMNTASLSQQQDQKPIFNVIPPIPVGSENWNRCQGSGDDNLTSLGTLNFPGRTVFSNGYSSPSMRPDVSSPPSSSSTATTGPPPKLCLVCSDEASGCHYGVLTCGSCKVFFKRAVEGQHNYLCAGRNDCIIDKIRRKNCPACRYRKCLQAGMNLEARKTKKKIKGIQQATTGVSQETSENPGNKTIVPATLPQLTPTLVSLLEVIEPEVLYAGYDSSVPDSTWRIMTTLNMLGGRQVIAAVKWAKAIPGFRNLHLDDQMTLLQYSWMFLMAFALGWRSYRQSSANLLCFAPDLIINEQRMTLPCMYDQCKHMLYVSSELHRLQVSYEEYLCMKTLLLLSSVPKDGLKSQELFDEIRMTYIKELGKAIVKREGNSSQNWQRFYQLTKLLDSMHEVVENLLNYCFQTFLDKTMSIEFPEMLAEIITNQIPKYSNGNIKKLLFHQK

[Cl][Sn]([Cl])([Cl])[Cl]
inactive: Potency [1] | Potency [2] | Potency [3] | Potency [4] | Potency [5] | Potency [6] | outcome [7] | outcome [8] | outcome [9] | outcome [10] | outcome [11] | outcome [12] | outcome [13] | outcome [14] | outcome [15] | outcome [16] | outcome [17] | outcome [18] | outcome [19] | Potency [20]

COP(=S)(OC)Oc1ccc(S(N)(=O)=O)cc1
inactive: Potency [1] | Potency [2] | Potency [3] | Potency [4] | Potency [5] | Potency [6] | outcome [7] | outcome [8] | outcome [9] | outcome [10] | outcome [11] | outcome [12] | outcome [13] | outcome [14] | outcome [15] | outcome [16] | outcome [17] | outcome [18]

C[C@]1(O)CC[C@H]2[C@@H]3CCC4=CC(=O)CC[C@]4(C)[C@@]3(F)[C@@H](O)C[C@@]21C
inactive: Potency [1] | Potency [2] | Potency [3] | Potency [4] | Potency [5] | Potency [6] | outcome [8] | outcome [9] | outcome [10] | outcome [11] | outcome [12] | outcome [13] | outcome [15] | outcome [16] | outcome [17] | outcome [18] | outcome [19]
active: Potency [20] 1.51 µM and 620 nM

CC(C)NCC(O)c1ccc(N)c(C#N)c1 (stereo unspecified)
inactive: Potency [1] | Potency [2] | Potency [3] | Potency [4] | Potency [5] | Potency [6] | outcome [7] | outcome [8] | outcome [9] | outcome [10] | outcome [11] | outcome [12] | outcome [13] | outcome [14] | outcome [16] | outcome [17] | outcome [18] | Potency [20]

Cc1ncc(CNC(=O)N(CCCl)N=O)c(N)n1
inactive: Potency [1] | Potency [2] | Potency [3] | Potency [4] | Potency [5] | Potency [6] | outcome [7] | outcome [8] | outcome [9] | outcome [10] | outcome [11] | outcome [14] | outcome [16] | outcome [17] | outcome [18] | outcome [19] | Potency [20]

CC(C1CC1)C(O)(Cn1cncn1)c1ccc(Cl)cc1 (stereo unspecified)
inactive: Potency [1] | Potency [2] | Potency [3] | Potency [4] | Potency [5] | outcome [7] | outcome [8] | outcome [9] | outcome [10] | outcome [11] | outcome [12] | outcome [13] | outcome [14] | outcome [15] | outcome [16] | outcome [17]

CN(C)CCc1ccc(O)cc1
inactive: Potency [1] | Potency [2] | Potency [3] | Potency [5] | Potency [6] | outcome [7] | outcome [8] | outcome [9] | outcome [10] | outcome [11] | outcome [12] | outcome [13] | outcome [14] | outcome [15] | outcome [16] | outcome [17] | outcome [18]

CCN(CC)C(=O)[C@@H]1C=C2c3cccc4[nH]cc(c34)C[C@H]2N(C)C1
active: Potency [6] 8.98 µM and 6.68 µM
inactive: Potency [1] | Potency [2] | Potency [3] | Potency [4] | outcome [7] | outcome [8] | outcome [9] | outcome [10] | outcome [11] | outcome [12] | outcome [13] | outcome [14] | outcome [16] | outcome [17] | outcome [18] | outcome [19]

COc1cc(OC)nc(Oc2cccc(Oc3nc(OC)cc(OC)n3)c2C(=O)O)n1
inactive: Potency [1] | Potency [2] | Potency [3] | Potency [4] | outcome [7] | outcome [8] | outcome [9] | outcome [10] | outcome [11] | outcome [12] | outcome [13] | outcome [14] | outcome [15] | outcome [16] | outcome [17] | outcome [18]

CC(N)=S
inactive: Potency [1] | Potency [2] | Potency [3] | Potency [4] | Potency [6] | outcome [7] | outcome [8] | outcome [9] | outcome [10] | outcome [11] | outcome [12] | outcome [13] | outcome [14] | outcome [15] | outcome [16] | outcome [17] | outcome [18]

COc1ccc(C(=O)N2CCCC2=O)cc1
inactive: Potency [1] | Potency [2] | Potency [3] | Potency [4] | outcome [8] | outcome [9] | outcome [10] | outcome [11] | outcome [13] | outcome [14] | outcome [15] | outcome [16] | outcome [17] | outcome [18]

COc1ccc2c(c1OC)CN1CCc3cc4c(cc3C1C2)OCO4 (stereo unspecified)
inactive: Potency [1] | Potency [2] | Potency [3] | Potency [4] | Potency [5] | fluorescence, % of fluorescein control [8] -0.0763% [at 18.6 µM] | fluorescence, % of triamterene [9] -0.105% [at 18.6 µM] | fluorescence, % of fluorescent control [10] -0.125% [at 18.6 µM] | fluorescence, % of fluorescein [11] -0.0571% [at 18.6 µM] | activity change [13] -0.0423% [at 18.6 µM] | fluorescence, % of fluorescent control [14] 0.155% [at 18.6 µM] | fluorescence, % of Rose Bengal [15] -0.268% [at 18.6 µM] | fluorescence, % of fluorescent control [16] -0.0388% [at 18.6 µM] | fluorescence, % of fluorescein control [17] 0.0175% [at 18.6 µM] | fluorescence, % of fluorescent control [18] 0.229% [at 18.6 µM] | outcome [19]

NC(=O)O
inactive: Potency [1] | Potency [2] | Potency [3] | Potency [4] | outcome [7] | outcome [8] | outcome [9] | outcome [10] | outcome [11] | outcome [12] | outcome [13] | outcome [14] | outcome [15] | outcome [16] | outcome [17] | outcome [18]

CCCCN(CCCCO)N=O
inactive: Potency [1] | Potency [2] | Potency [3] | Potency [4] | outcome [7] | outcome [8] | outcome [9] | outcome [10] | outcome [11] | outcome [12] | outcome [13] | outcome [14] | outcome [15] | outcome [16] | outcome [17] | outcome [18] | outcome [19] | Potency [20]

O=C(CCN1CC1)OCC(CO)(COC(=O)CCN1CC1)COC(=O)CCN1CC1
inactive: Potency [1] | Potency [2] | Potency [3] | Potency [4] | outcome [7] | outcome [8] | outcome [9] | outcome [10] | outcome [11] | outcome [12] | outcome [13] | outcome [14] | outcome [15] | outcome [16] | outcome [17] | outcome [18] | outcome [19]

Cc1nnc2n1-c1sc(CCC(=O)N3CCOCC3)cc1C(c1ccccc1Cl)=NC2
inactive: Potency [1] | Potency [2] | Potency [3] | Potency [4] | Potency [5] | outcome [8] | outcome [9] | outcome [10] | outcome [11] | outcome [13] | outcome [14] | outcome [15] | outcome [16] | outcome [17] | outcome [18] | Potency [20]
